# Experimental data as given in PubChem BioAssay AID463173 (ICCB-Longwood Screening Facility, Harvard Medical School, 2010).
# Among all 52,000 compounds or so, about 4,300 (8.3%) were called active. No stated cut-off is given here; in the data, active means survival mostly below about 52% (no sharp cut-off); inactive means mostly above about 56%. What follows is part of a selection rich in actives, with near analogues and random picks from the rest.
# Test system: DeltatarO mutant
# Experiment: S. aureus survival, RN4220 and DeltatarO strains – OD600, teichoic acid synthesis inhibitors, primary screen (AID 463173)
# Conditions: S. aureus RN4220 wild type/DeltatarO growth, OD600, 18 h, active compounds read low, screened at 18.75 µg/mL (by protocol)
row,Structure (SMILES),survival
1,O=S(=O)(c1ccc(Br)cc1)c1nnn2c1nc(NC1CCCCCC1)c1sccc12,63% (inactive)
2,O=C(CCn1c(=O)c2cccn2c2cccnc21)Nc1ccccc1Br,74% (inactive)
3,COc1ccc(CNC(=O)C(CCSC)NS(=O)(=O)c2ccc3c(c2)oc(=O)n3C)cc1 (centres undefined),69% (inactive)
4,CCOc1ccc(CN2CCc3nc(N4CCN(c5ccccn5)CC4)ncc3C2)cc1OC,120% (inactive)
5,COCCCNC(=O)c1sc2ncccc2c1-n1cccc1,75% (inactive)
6,CC(C)(C)c1nnc(NS(=O)(=O)c2ccc(F)cc2)s1,82% (inactive)
7,CCOc1ccc2[nH]c(=O)c(CN(Cc3ccccc3OC)C(=O)N3CCCC3)cc2c1,96% (inactive)
8,NS(=O)(=O)c1ccc(NC(=O)c2csnn2)cc1,80% (inactive)
9,COC(=O)c1ccccc1NC(=O)c1cc2c(s1)-c1ccccc1OC2,39% (active)
10,Cc1ccc(CCNC(=O)C(C)n2nc(C)c3c(C)n(-c4ccc(C)cc4)nc3c2=O)cc1 (centres undefined),86% (inactive)
11,COC(=O)c1ccccc1NC(=O)C1=C(C)C(=O)OC12CCCCCC2,84% (inactive)
12,O=C(Nc1cc(F)ccc1F)C1COc2ccccc2C1 (centres undefined),69% (inactive)
13,N#C/C(=C/c1ccc(Cl)cc1)c1nc(-c2ccc(Br)cc2)cs1,65% (inactive)
14,CCOC(=O)c1cnn(-c2ccc(C(=O)Nc3ccc(OC(F)(F)F)cc3)cc2)c1N,124% (inactive)
15,O=C(NC1CCCCC1)c1ccc(S(=O)(=O)N2CCCC2)cc1,79% (inactive)
16,O=C(NCCN1CCOCC1)c1ccncc1,96% (inactive)
17,CCN(C(=O)CSc1nc2ncccc2[nH]1)c1ccc(C(C)C)cc1,43% (active)
18,CN(C)C(=O)c1c(NC(=O)c2ccccc2F)sc2c1CCCC2,76% (inactive)
19,CCOc1ccccc1NC(=O)c1cc(S(=O)(=O)NC2CCCC2)ccc1F,81% (inactive)
20,COCCn1c(COc2ccc(Cl)cc2)nnc1SCC(=O)OC,96% (inactive)
21,Cc1ccc(C(=O)Nc2nc(-c3ccccc3)ns2)cc1,59% (inactive)
22,CCc1ccc(NC(=O)c2ccc(CN3CC(=O)N4CCCCC4C3=O)cc2)cc1 (centres undefined),66% (inactive)

row,Structure (SMILES),survival
1,O=[N+]([O-])c1ccc(C(c2sc3nc(-c4ccco4)nn3c2O)N2CCN(c3cccc(Cl)c3)CC2)cc1 (centres undefined),47% (active)
2,Cc1ccc(Cn2c(C(=O)O)c(CNCc3ccc(OC(C)C)cc3)c3ccc(C)cc32)cc1,11% (active)
3,CCCc1nc2ccccc2n1CC(O)COc1ccccc1 (centres undefined),69% (inactive)
4,O=C(NCC(c1cccnc1)N1CCc2ccccc2C1)C(=O)Nc1ccccc1 (centres undefined),81% (inactive)
5,O=C(CCC1N=C2c3ccccc3N=C(SCC(=O)Nc3ccccc3F)N2C1=O)NCc1cccs1 (centres undefined),96% (inactive)
6,O=C(Nc1ccc(NC(=O)c2ccccc2F)cn1)c1ccco1,82% (inactive)
7,C=Cc1ccc(Cn2nc(-c3ccc(C)c(S(=O)(=O)N(CC)CC)c3)ccc2=O)cc1,53% (inactive)
8,CCN(CC)c1ccc(C(=O)N2CCC(c3c[nH]c4ccccc34)(c3c[nH]c4ccccc34)CC2)cc1,104% (inactive)
9,COc1ccc(-c2nnn3c2nc(N2CCCC(C)C2)c2ccccc23)cc1 (centres undefined),-3% (active)
10,COc1cc2ccccc2cc1C(=O)Nc1cccc(-c2nc3cc(C)c(C)cc3o2)c1C,45% (active)
11,O=C(NCc1ccc(Cl)cc1)c1cc2ccccc2o1,61% (active)
12,COc1ccc(S(=O)(=O)N2CCN(C(=O)c3cc(-c4ccc(Br)cc4)n[nH]3)CC2)cc1OC,73% (inactive)
13,Cc1c(C(=O)NCc2ccc(Cl)cc2)oc2ccc3c(c12)C(=O)CC(C)(C)O3,53% (active)
14,COc1ccc(CCNC(=O)Cn2c(=O)n(-c3ccccc3)c(=O)c3c(C)c(C)sc32)cc1OC,84% (active)
15,COc1ccccc1C(=O)Nc1ccc(OCc2cc(=O)n3cc(C)sc3n2)cc1,130% (inactive)
16,CCc1ccccc1NC(=O)c1cc2c(Cl)nc3ccccc3c2s1,42% (active)
17,Cc1cccc(CNC(=O)Cn2c(-c3cccs3)cc3ccccc32)c1,116% (inactive)
18,N#Cc1nc(/C=C/c2ccc(F)cc2)oc1N1CCN(c2ccccc2)CC1,73% (inactive)
19,COc1ccc(NC(=O)c2c(NCc3ccc(C)o3)sc3c2CCC(C)C3)c(OC)c1 (centres undefined),82% (inactive)
20,CCOc1ccccc1NC(c1nnc(-c2ccccc2)o1)c1ccc(F)cc1Cl (centres undefined),1% (active)
21,COC(=O)c1cc2occc2n1Cc1nc(-c2ccc(C)cc2)oc1C,69% (inactive)
22,O=C(NCCCN1CCN(c2ccccc2F)CC1)c1ccc2nc(Cc3ccccc3)oc2c1,46% (active)

row,Structure (SMILES),survival
1,COc1ccc(-c2cc(C(F)(F)F)nc(SCC(=O)N3CCC(C)CC3)n2)cc1,56% (inactive)
2,CC(NC(=O)c1ccc2c(c1)N(Cc1cccc(F)c1)C(=O)c1ccccc1S2)c1ccccc1 (centres undefined),89% (inactive)
3,COc1cccc(CNS(=O)(=O)c2cnc(N)nc2)c1,64% (inactive)
4,CCOc1ccc(S(=O)(=O)NCCc2sc(-c3ccc(C)cc3)nc2C)cc1,102% (inactive)
5,Cn1c(C(=O)NCc2ccccc2F)cc2oc3ccccc3c21,55% (inactive)
6,CC1=C(C(=O)Nc2ccccc2Br)C2(CCC(C)CC2)OC1=O (centres undefined),83% (inactive)
7,Cc1cccc(NC(=O)CSc2nc(=O)n(Cc3ccccn3)c3c2CCC3)c1C,85% (inactive)
8,CCOc1ccc(NC(=O)CSc2cn(CCNC(=O)c3ccccc3F)c3ccccc23)cc1,71% (inactive)
9,Cc1ccccc1C(=O)OCc1cc(=O)n2c(C)csc2n1,109% (inactive)
10,Cc1ccc(-c2cc3c(N4CCN(c5cc(C)ccc5C)CC4)nccn3n2)cc1,68% (inactive)
11,CCOc1ccc(-n2c(SCC(=O)Nc3cccc(Cl)c3)nc3c(oc4ccccc43)c2=O)cc1,58% (inactive)
12,COc1ccc(CCNC(=O)c2ccc3nc(CCc4ccccc4)oc3c2)cc1OC,37% (active)
13,CCN(CC)C(=O)Cn1ncc2c([nH]c3ccccc32)c1=O,118% (inactive)
14,Cc1cc2oc(C(=O)Nc3sc4c(c3C(=O)NCc3ccco3)CCC4)cc(=O)c2cc1C,38% (active)
15,O=C(COCc1cc(-c2ccco2)on1)Nc1cccc(O)c1,78% (inactive)
16,O=C(NCCn1cc(SCc2ccc(C(F)(F)F)cc2)c2ccccc21)c1cccs1,95% (inactive)
17,CCOc1ccc(NC(=O)CSc2nc3ccsc3c(=O)n2CC)cc1,89% (inactive)
18,COc1ccc(C(=O)Nc2nnc(SCc3cc(=O)n4cccc(C)c4n3)s2)cc1,72% (inactive)
19,O=C(C1CC1)N1CCc2cc(Br)cc(S(=O)(=O)N3CCN(c4cccc(Cl)c4)CC3)c21,62% (inactive)
20,COc1ccc(C(=O)N(Cc2ccco2)Cc2ccc(C)o2)cc1,71% (inactive)
